# Results taken from PubChem BioAssay (NCI).
# Compounds without any hit were thinned out: in the full panel of roughly 83,000, 20% have a hit.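 For each line, cells grew in 96-well plates with the test compound present at a single concentration for 48 hours.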 Unmarked numbers belong to inactive results. Active and inactive are the calls of the source. The calls were made as follows: active = growth percent below 10; inactive = the rest.
# System: K-562 leukemia
# Assay: NCI-60 one-dose screen, 48 h (100 = growth as untreated, 0 = no growth, -100 = all killed)
# Details: 10 µM unless noted
row,SMILES,growth
1,CCCCn1c(O)c(N=Nc2nc(-c3cc4ccccc4oc3=O)cs2)c2cc(Br)ccc21,105%
2,C=C1CC[C@@H]2[C@]3(C)COC(c4cn(-c5ccccc5)nc4-c4ccccc4)O[C@@H]3CC[C@@]2(C)[C@@H]1C/C=C1/C(=O)OC[C@H]1O (stereo partly drawn),-29.9% (active)
3,CCCCCCn1c(O)c(N=Nc2nc(-c3cc4ccccc4oc3=O)cs2)c2ccccc21,29.8%
4,CSc1ccc(C(=O)Nc2ccc3nnn(/C(C#N)=C/c4ccccn4)c3c2)cc1,-9.85% (active)
5,CCOC(=O)C1=C(N)N(c2ccccc2)C2=C(C(=O)CC(C)(C)C2)C1c1cccc(Cl)c1Cl (stereo not drawn),59.5%

# System: MALME-3M melanoma
# Assay: as above
# Details: 10 µM unless noted
row,SMILES,growth
1,O=C(CSc1nc2ccccc2c(=O)[nH]1)NCCN1CCCCC1,97.3%
2,N#Cc1c(-c2ccccc2Cl)cc(-c2c[nH]c3ccccc23)[nH]c1=O,57.2%
3,CCCCSc1nc(Nc2ccc(C(C)=O)cc2)c(C#N)c(-c2ccc(OC)cc2)n1,77.2%
4,N/C(=N\c1nc2ccccc2s1)NC(=O)NCCCCCCO,54%
5,O=C(NNc1ccccc1)n1c(=O)c2ccccc2c(=O)n1-c1ccccc1,96.5%
6,CC(=O)Oc1ccccc1C(=O)[Se]CC(=O)Nc1cccc(C(F)(F)F)c1,-92.8% (active)
7,COc1ccc(Cc2nn(CC(=O)N/N=C/c3ccc(F)cc3)c(=O)c3c(C)noc23)cc1,-0.917% (active)
8,COc1ccc(C(=O)/C=C/c2ccc(Oc3nc(Nc4ccc(F)cc4)nc(N(C)C)n3)c(OC)c2)cc1,79%
